This is an account of results in PubChem BioAssay (NCATS).

Structures are written as SMILES. Inconclusive results are not listed. A number with no mark means an inactive call. Active and inactive are the calls of the source. Calls follow the shape of the dose curve; as a rule, active = well fitted cell-killing curve with a large enough effect; inconclusive = small, poorly fitted or top-dose-only effect; inactive = no such curve, though single readings can be large or run the other way.
Potency is read from the fitted curve at half-maximal effect.

This test in a line: qHTS of pediatric cancer cell lines to identify multiple opportunities for drug repurposing: Primary screen for SJ-GBM2 cells (AID 1347091).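 As to activity change, negative = cytotoxic: plate controls were DMSO neutral control for no effect and bortezomib for full effect.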 The note with it: SJ-GBM2 viability, CellTiter-Glo luminescence, 48 h; series mostly up to 46 µM. The gist of the method:
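Eight- or eleven-point concentration series, 48 h treatment at 37 degrees C in growth media; readout CellTiter-Glo luminescence. Potency and efficacy were taken from the concentration-response curves.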
For orientation: In qHTS, concentration-response curves come from the screen itself.
Consider `N#Cc1c(O)c2c(-c3ccc(-c4ccccc4O)cc3)csc2[nH]c1=O`, for which the Potency entry was “inactive”.

In the case of `OCc1ccc(-c2ccc(-c3ccc(CO)s3)o2)s1`, the Potency is 16.6 µM (active). Still for that read-out and setting: the entry for `CC(=O)SC[C@@H](C)C(=O)N1CCC[C@H]1C(=O)N[C@@H](Cc1ccccc1)C(=O)O` is “inactive”; for `O=C(Cc1ccc(-c2ccc(OCCN3CCOCC3)cc2)cn1)NCc1ccccc1` it is 0.0187 µM (active). As for `O=C(C=Cc1c(C(=O)O)[nH]c2cc(Cl)cc(Cl)c12)Nc1ccccc1`, the Potency entry is “inactive”.

On to `C1=CCOCc2cc(ccc2OCCN2CCCC2)Nc2nccc(n2)-c2cccc(c2)OCC1`, for which the Potency is 3.72 µM (active). Take `COC(=O)c1ccc2c(C(=Nc3ccc(N(C)C(=O)CN4CCN(C)CC4)cc3)c3ccccc3)c(O)[nH]c2c1`: the Potency was 16.6 µM (active). For the molecule `COCCn1c2c([n+](Cc3cnccn3)c1C)C(=O)c1ccccc1C2=O`, the Potency is 0.0132 µM (active). The same measure, in the same setting: for `Nc1ccn([C@@H]2O[C@H](CO)[C@H](O)C2(F)F)c(=O)n1` the value was 0.235 µM (active); for `COc1cccc2nc(-c3cccs3)nc(NN3C(=O)C=C(C)C3=O)c12`, 0.935 µM (active); for `CNC(=O)c1cc(Oc2ccc(NC(=O)Nc3cc(C(C)(C)C)nn3-c3ccc4ncccc4c3)c(F)c2)ccn1`, 1.32 µM (active). In the case of `O=C(O)CCCc1c[nH]c2ccccc12`, the Potency entry was “inactive”. Same read-out and setting: for `COc1cc2c(Oc3ccc(NC(=O)C4(C(=O)Nc5ccc(F)cc5)CC4)cc3F)ccnc2cc1OCCCN1CCOCC1` the value was 0.0118 µM (active); for `CCc1cc2c(cc1N1CCC(N3CCOCC3)CC1)C(C)(C)c1[nH]c3cc(C#N)ccc3c1C2=O`, “inactive”. Regarding `COc1ccc(CC2c3cc(OC)c(OC)cc3CC[N+]2(C)CCC(=O)OCCCCCOC(=O)CC[N+]2(C)CCc3cc(OC)c(OC)cc3C2Cc2ccc(OC)c(OC)c2)cc1OC` (stereo not given), the activity change, negative = cytotoxic was 27.6% [at 9.22 µM]. Regarding `Cc1c(Cn2c(C)nc3c(C(=O)O)cc(N4CCOCC4)cc32)cccc1C(F)(F)F`, the Potency result is “inactive”.

As for `CC1=C(CO)C(=O)O[C@@H]([C@@H](C)[C@H]2CC[C@H]3[C@@H]4C[C@H]5O[C@]56[C@@H](O)C=CC(=O)[C@]6(C)[C@@H]4CC[C@]23C)C1`, the Potency was 0.372 µM (active). In the case of `C=C1C(=CC=C2CCC[C@]3(C)[C@@H]([C@H](C)C=C[C@H](C)C(C)C)CC[C@@H]23)C[C@@H](O)C[C@@H]1O`, the Potency was 0.743 µM (active).

For the molecule `C[C@]1(CO)CN(c2cc(C(=O)Nc3ccc4c(c3)-c3c(c(C(N)=O)nn3-c3ccc(F)cc3)CC4)c(Cl)cn2)C[C@@]1(C)CO`, the Potency is 6.62 µM (active). As to `NC(=O)Nc1cc(-c2cccc(F)c2)sc1C(=O)N[C@H]1CCCNC1`, the Potency is 0.235 µM (active).

With `Cc1cc(Nc2cc(NC(=O)c3c(Cl)cccc3Cl)ccn2)nc(N)n1`, the Potency was 0.59 µM (active). Still for that read-out and setting: the entry for `CC(C)(C)c1cc(C(C)(C)C)c(NC(=O)c2c[nH]c3ccccc3c2=O)cc1O` is “inactive”; for `CC=CC1=C(C(=O)O)N2C(=O)[C@H](NC(=O)[C@H](N)c3ccc(O)cc3)[C@@H]2SC1` it is “inactive”. With `Clc1cccc(-n2nnnc2NCc2ccccc2Oc2ccccn2)c1Cl`, the Potency result was “inactive”. For the molecule `C=CC(=O)Nc1cc2c(Nc3ccc(F)c(Cl)c3)ncnc2cc1C#CC(C)(C)N1CCN(C)CC1`, the Potency is 2.96 µM (active).

Regarding `CNC(=O)CN1CCC(Oc2cc3c(Nc4cccc(Cl)c4F)ncnc3cc2OC)CC1`, the Potency is 0.001 µM (active). `CC1(C)OC2=C(C(=O)c3ccccc3C2=O)[C@H](NCc2ccccc2)[C@H]1O`: the Potency was 7.43 µM (active). With `CN1c2cc(O)c(N=NC(N)=O)cc2CC1S(=O)(=O)O` (stereo not given), the Potency entry is “inactive”. Consider `CCCCCCCCCC(=O)N[C@@H](Cc1c[nH]c2ccccc12)C(=O)N[C@H](CC(N)=O)C(=O)N[C@@H](CC(=O)O)C(=O)N[C@@H]1C(=O)NCC(=O)N[C@@H](CCCN)C(=O)N[C@@H](CC(=O)O)C(=O)N[C@H](C)C(=O)N[C@@H](CC(=O)O)C(=O)NCC(=O)N[C@H](CO)C(=O)N[C@@H]([C@@H](C)CC(=O)O)C(=O)N[C@@H](CC(=O)c2ccccc2N)C(=O)O[C@@H]1C`, for which the Potency result is “inactive”. Still for that read-out and setting: the figure for `CN1CC[C@@H](c2c(O)cc(O)c3c(=O)cc(-c4ccccc4Cl)oc23)[C@@H](O)C1` is 0.0526 µM (active); for `CC(C)c1ccc(Cn2ccc3c4c(N)nc(NC5CC5)nc4ccc32)cc1` it is 3.72 µM (active). `O=C(O)Cn1nnc(-c2cc(N3CCC(Oc4cc(F)ccc4Br)CC3)no2)n1`: the Potency is 0.469 µM (active).

As for `CN1CCN(c2ccc3nc(-c4c(N)c5c(F)cccc5[nH]c4=O)[nH]c3c2)CC1`, the Potency was 20.9 µM (active). Regarding `CC(=O)OCCN1C(=O)c2c(C)nc3ccc(S(=O)(=O)N4CCOCC4)cc3c2C1=O`, the Potency entry was “inactive”.

Turning to `CCOc1ccccc1OCCNC(C)Cc1ccc(OC)c(S(N)(=O)=O)c1` (stereo not given), the Potency entry was “inactive”.
